Each structure is given as a SMILES string. The panel holds about 83,000 compounds, 20% with a hit somewhere; the sample as a whole holds those more often.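 96-well plates, one dose, 48 hours. Percent growth reported; active if below 10.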 Values without a mark were called inactive. The source made the active and inactive calls.

The subject of this test is ACHN renal. The experiment in a line: NCI-60 one-dose screen, 48 h (100 = growth as untreated, 0 = no growth, -100 = all killed). The settings on record: 10 µM. As to the method:
Growth inhibition of the ACHN human tumor cell line is measured as a screen for anti-cancer activity. Cells are grown in 96 well plates and exposed to the test compound for 48 hours. Compounds are tested at a single concentration, which is 10^-5 M for most compounds. The reported endpoint is percent growth (GI% or GIPRCNT), where numbers from 0 - 100% represent growth inhibition, and numbers from -100% - 0 represent cell death. For example, a value of 40 represents 60% growth inhibition. A value of 0 means no net growth occurred over the course of the experiment. A value of -40 indicates 40% of cells at the beginning of the experiment died by the end of the experiment. A value of -100 means all cells are dead at the end of the experiment.
NCI-60 Human Tumor Cell Lines Screen was performed using the standard one-dose NCI protocol, which is described in more detail at https://dtp.cancer.gov/discovery_development/nci-60/default.htm.
Compounds with GIPRCNT values below 10 were considered active. Activity score was based on GIPRCNT using the following formula: […]
Score is 0 for GIPRCNT values of 100 or above, 50 for GIPRCNT values of 0, and 100 for GIPRCNT values of -100.
In the case of `COc1ccc(-c2cc(=O)n(-c3nc4ccccc4[nH]3)[nH]2)cc1OC`, the growth is 57.6%.

With `COc1cc(NS(C)(=O)=O)ccc1Nc1c2ccc(Cl)cc2nc2c(OC)cccc12`, the growth was -46.4% (active).

Take `Cc1cc2cc3c(=O)[nH]c(=O)cc-3n(CC(O)C(O)C(O)CO)c2cc1C` (stereo not given): the growth is 75.1%.

`COc1ccc(N2CCN(c3nc(-c4ccccc4)c(C#N)c(=O)[nH]3)CC2)cc1`: the growth was 99%.

On to `O=C(c1ccccc1)C(Sc1ccccc1)c1ccccc1` (stereo not given), for which the growth was 34.5%.

As to `CCOC(=O)/C(C#N)=C(/C)C1CC1`, the growth was 105%.

On to `COc1cccc(C(=O)N(c2ccc(F)c(F)c2)C(C(=O)NC(C)(C)C)c2cc3c(C)cc(C)cc3nc2Cl)c1` (stereo not given), for which the growth was 59.4%.

Take `Nc1c(C(=O)Nc2ccccc2F)sc2nc3c(cc12)C(=O)CCC3`: the growth is 65.4%.

As to `COc1cccc(C2(C)Nc3ccccc3-c3nc4ccccc4n32)c1` (stereo not given), the growth is 102%.

Take `Cc1cc(/C=C2\SC(=Nc3ccccc3)N(C3CCCC3)C2=O)c(C)n1-c1ccc(Cl)cc1`: the growth is -76.3% (active).

As to `COc1cc(C2C=C(c3ccc(Cl)c(Cl)c3)N=C3SC(C)=CN32)cc(OC)c1OC` (stereo not given), the growth is 90.3%.

With `CCCCCC(=O)N1c2ccccc2NC2=C(C(=O)CC(c3ccc(OC)c(OC)c3)C2)C1c1ccc(C(F)(F)F)cc1` (stereo not given), the growth is 58.3%.

Turning to `O=C(N/N=C/c1ccccc1O)c1ccccc1`, the growth was 13%.

For the compound `COc1cc(Cn2c(-c3ccccc3)cc3c2-c2oncc2CC3)cc(OC)c1`, the growth is 34.7%.

As for `CCOC(=O)c1cc2c(n1Cc1ccccc1)-c1oncc1CC2`, the growth was 82.1%.

Turning to `COc1ccc(C2=NNC(c3sc(Cl)nc3Cl)C2)cc1` (stereo not given), the growth was 105%.

In the case of `CCN(Cc1ccccc1)C1CCN(Cc2cc(Br)ccc2O)CC1`, the growth is 45.1%.

For `N#C/C(=C/c1cc([N+](=O)[O-])ccc1Cl)C(N)=O`, the growth is 105%.

`Cc1ccc(NS(=O)(=O)c2ccccc2)c(NS(=O)(=O)c2ccccc2)c1`: the growth is 94.3%.

On to `Cc1ccccc1C1=N[C@@H](Cc2ccccc2)C(=O)c2c(nc3ccccn23)N1`, for which the growth is 94.5%.

For `CCCCCCCCCCCCCCCCCBr`, the growth was 102%.

With `COc1cc(/C=C2\C(=O)Nc3cc(C)c(O)cc32)cc(OC)c1OC`, the growth is 68.4%.

Consider `CC(=O)c1c(O)cc2c3c1OC(C)(C)C1CCC(C)(CC31)O2` (stereo not given), for which the growth is 95.1%.

For `FC(F)(F)c1ccc(-c2cnc(Br)nc2NC2CCCCCC2)cc1`, the growth was 10.4%.

As to `O=C(Cn1ccc(=O)[nH]c1=O)c1ccc([N+](=O)[O-])o1`, the growth was 110%.

Turning to `N=C(N)c1ccc(-c2ccc(-c3ccccc3)s2)cc1F`, the growth is -98.3% (active).

On to `O=C(/C=C/c1ccc(Cl)cc1)c1ccc(Br)cc1`, for which the growth was 104%.

For `COc1ccc(-c2oncc2-c2cc(OC)c3c(c2)OCO3)cc1`, the growth was 41.1%.

With `CC(C)=C1CCC(C)C/C1=N\N=C(N)N` (stereo not given), the growth is 105%.

Take `O=NN(CCCl)C(=O)Nc1ccc(NC(=O)N(CCCl)N=O)cc1`: the growth is 96.4%.

Take `COc1ccc2oc(=O)cc(C(c3ccc[nH]3)c3ccc[nH]3)c2c1`: the growth is 17.3%.

As for `CCCCN(CCCC)c1ccc(C(=NC(C)CCCN(CC)CC)c2ccc(N(C)C)cc2)cc1` (stereo not given), the growth is -41.3% (active).

As for `CC(C)/C(=N/O)c1ccccc1`, the growth is 107%.

As for `CCOc1ccc(-n2cc(-c3ccc(N(C)C)cc3)[n+]3c2CCCCC3)cc1`, the growth is 22.2%.

`COc1ccc(C(C)=O)cc1N1C(=O)C2C(C1=O)C1(c3ccccc3)C(=O)C2(c2ccccc2)C(c2ccc(C)cc2)=C1c1ccc(C)cc1` (stereo not given): the growth is 23.1%.

On to `CCCCn1c(=O)[nH]c(N)c(C(c2ccc(Cl)cc2)c2c(N)[nH]c(=O)n(CCCC)c2=O)c1=O`, for which the growth was 67.2%.

On to `Nc1ccc2c(c1)Cc1cc(N)c(Cl)cc1-2`, for which the growth is 98.5%.

Regarding `COC(=O)[C@]12CC[C@@H](C)[C@H](C)[C@@H]1C1=CC[C@@H]3[C@@]4(C)C/C(=N\O)[C@H](O)[C@@]5(C)COC(=C45)C[C@@]3(C)[C@]1(C)CC2`, the growth was -80.9% (active).

`CCCCCCOc1ccc(/C=C/C(=O)c2ccc(B(O)O)cc2)cc1`: the growth was 89.5%.

Take `C=C1C(=O)O[C@H]2[C@H]1CC/C(COC(=O)OCCCCCOC(=O)OC/C1=C/CC[C@@]3(C)O[C@H]3[C@H]3OC(=O)C(=C)[C@@H]3CC1)=C\CC[C@@]1(C)O[C@@H]21`: the growth is -65.7% (active).

The record behind these values is PubChem BioAssay (NCI).
